For some assays here: Potency and affinity values are given separately.
Experiments:
Set-up in all cases: scale not given: direction of the effect not stated beside the values
[1] = target: Protein translocase subunit SecA (Escherichia coli (strain K12)) (UniProt P10408); experiment: Assay to Identify E. coli SecA ATPase Inhibitors; assay type: functional; conditions: 30 µM
[2] = target: T1, Ubiquitin-activating enzyme e1, putative (Leishmania donovani (strain BPK282A1)) (UniProt E9BSI1); experiment: Leishmania donovani Ubiquitin Activating Enzyme (LdE1); assay type: functional; conditions: 30 µM
T1 sequence (whole entry): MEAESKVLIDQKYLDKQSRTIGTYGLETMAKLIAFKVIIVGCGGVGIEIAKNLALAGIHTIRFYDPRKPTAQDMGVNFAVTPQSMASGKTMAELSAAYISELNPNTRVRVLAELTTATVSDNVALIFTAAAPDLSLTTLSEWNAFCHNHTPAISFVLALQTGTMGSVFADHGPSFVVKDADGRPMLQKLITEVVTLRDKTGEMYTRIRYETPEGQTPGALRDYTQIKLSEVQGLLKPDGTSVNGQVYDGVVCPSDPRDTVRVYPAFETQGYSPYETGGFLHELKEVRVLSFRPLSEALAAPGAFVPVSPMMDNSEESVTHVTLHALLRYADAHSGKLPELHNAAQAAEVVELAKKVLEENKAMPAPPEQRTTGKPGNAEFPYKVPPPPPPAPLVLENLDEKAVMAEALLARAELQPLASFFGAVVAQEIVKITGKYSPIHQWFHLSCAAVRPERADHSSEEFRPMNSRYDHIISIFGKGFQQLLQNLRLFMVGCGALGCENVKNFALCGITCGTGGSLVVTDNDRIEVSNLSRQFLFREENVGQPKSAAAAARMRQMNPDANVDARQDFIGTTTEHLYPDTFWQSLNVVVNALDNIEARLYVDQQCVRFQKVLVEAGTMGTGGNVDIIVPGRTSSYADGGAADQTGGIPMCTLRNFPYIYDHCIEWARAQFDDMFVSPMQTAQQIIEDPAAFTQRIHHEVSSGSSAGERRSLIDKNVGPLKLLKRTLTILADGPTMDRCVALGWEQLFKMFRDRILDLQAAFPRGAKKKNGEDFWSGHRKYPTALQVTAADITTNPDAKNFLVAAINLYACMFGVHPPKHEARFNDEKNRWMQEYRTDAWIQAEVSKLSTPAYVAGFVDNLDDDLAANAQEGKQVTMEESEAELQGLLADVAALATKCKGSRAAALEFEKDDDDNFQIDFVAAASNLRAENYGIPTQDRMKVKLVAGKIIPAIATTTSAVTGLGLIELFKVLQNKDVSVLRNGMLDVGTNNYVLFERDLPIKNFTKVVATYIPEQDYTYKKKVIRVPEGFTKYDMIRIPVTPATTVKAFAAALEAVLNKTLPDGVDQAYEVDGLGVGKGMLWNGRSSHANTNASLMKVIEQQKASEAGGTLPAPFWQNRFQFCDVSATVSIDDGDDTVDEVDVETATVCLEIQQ

[3] = target: AMP-activated protein kinase, AMPK (Homo sapiens) (UniProt P54646+O43741+P54619+Q9UGJ0+Q9Y478+Q13131+Q9UGI9); experiment: AMP-dependent Kinase enzyme assay. An in vitro enzyme assay that detects ADP turnover that is directly proportional to AMPK activity. This uses naive AMPK that is activated during the assay with MK-8722; assay type: functional; conditions: 30 µM
[4] = target: Sialic acid-binding Ig-like lectin 9 (Homo sapiens) (UniProt Q9Y336); experiment: Hs-Siglec9 ALPHAscreen SOP 20170721; conditions: 10 µM
Sequence of Sialic acid-binding Ig-like lectin 9 (Homo sapiens) (Q9Y336 whole entry): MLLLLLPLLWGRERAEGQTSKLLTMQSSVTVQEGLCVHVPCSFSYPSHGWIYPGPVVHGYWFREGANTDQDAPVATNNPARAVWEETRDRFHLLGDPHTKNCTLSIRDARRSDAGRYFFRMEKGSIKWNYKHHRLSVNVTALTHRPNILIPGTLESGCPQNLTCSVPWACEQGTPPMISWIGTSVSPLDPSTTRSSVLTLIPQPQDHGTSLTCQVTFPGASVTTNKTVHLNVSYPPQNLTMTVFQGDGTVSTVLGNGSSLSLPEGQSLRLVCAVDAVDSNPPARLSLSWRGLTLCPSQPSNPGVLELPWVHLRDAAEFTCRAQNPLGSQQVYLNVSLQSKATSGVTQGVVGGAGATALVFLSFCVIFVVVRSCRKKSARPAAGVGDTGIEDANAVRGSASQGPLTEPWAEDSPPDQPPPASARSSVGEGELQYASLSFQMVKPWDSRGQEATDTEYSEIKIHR

Trypanosoma cruzi = experiment: Trypanosoma cruzi phosphomannomutase and mannose-1-phosphate guanylyltransferase assay; assay type: functional; conditions: 10 µM
[5] = target: T2, Arginase-2, mitochondrial (Homo sapiens) (UniProt P78540); experiment: in vitro enzyme assay to detect the production of urea directly proportional to the activity of Arginase II; assay type: functional; conditions: 33.3 µM; also: in the data most compounds retested in dose-response had high values
T2 sequence (whole entry): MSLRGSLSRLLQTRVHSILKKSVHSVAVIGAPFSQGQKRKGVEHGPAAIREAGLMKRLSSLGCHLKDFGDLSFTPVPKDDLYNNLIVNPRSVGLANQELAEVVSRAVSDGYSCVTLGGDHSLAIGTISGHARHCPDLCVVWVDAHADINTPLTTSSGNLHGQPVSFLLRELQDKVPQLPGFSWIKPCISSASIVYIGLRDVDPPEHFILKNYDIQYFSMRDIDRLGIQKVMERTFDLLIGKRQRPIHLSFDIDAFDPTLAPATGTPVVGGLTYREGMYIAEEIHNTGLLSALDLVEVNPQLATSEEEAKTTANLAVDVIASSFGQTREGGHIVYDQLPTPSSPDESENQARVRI

[6] = target: T3, Proteasome subunit beta (Trypanosoma cruzi) (UniProt O96673); experiment: Trypanosoma cruzi proteasome chymotrypsin-like activity (TcProtChymo) assay.; also: in the data most compounds retested in dose-response had high values; assay type: functional; conditions: 9.37 µM
T3 sequence (whole entry): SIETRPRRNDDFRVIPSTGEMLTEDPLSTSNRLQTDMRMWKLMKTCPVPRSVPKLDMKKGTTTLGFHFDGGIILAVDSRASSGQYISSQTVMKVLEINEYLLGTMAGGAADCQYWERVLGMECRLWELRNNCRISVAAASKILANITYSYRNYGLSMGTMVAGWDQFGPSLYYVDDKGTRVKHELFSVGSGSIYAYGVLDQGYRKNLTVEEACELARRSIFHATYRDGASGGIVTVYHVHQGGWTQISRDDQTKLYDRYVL

Homo sapiens = species: Homo sapiens; experiment: To identify inhibition of the IFN signalling (Jak-Stat) pathway via expression of an eGFP reporter gene under the control of an IFN-stimulated response element (ISRE) containing MxA promoter.; assay type: functional; conditions: 30 µM
[7] = target: T4, Tyrosyl-tRNA synthetase, putative (Trypanosoma cruzi (strain CL Brener)) (UniProt Q4DSP6); experiment: Trypanosoma cruzi tyrosyl tRNA synthetase (TcYRS) _High Tyrosine SOP; assay type: functional; conditions: 30 µM; also: in the data most compounds retested in dose-response had high values
T4 sequence (whole entry): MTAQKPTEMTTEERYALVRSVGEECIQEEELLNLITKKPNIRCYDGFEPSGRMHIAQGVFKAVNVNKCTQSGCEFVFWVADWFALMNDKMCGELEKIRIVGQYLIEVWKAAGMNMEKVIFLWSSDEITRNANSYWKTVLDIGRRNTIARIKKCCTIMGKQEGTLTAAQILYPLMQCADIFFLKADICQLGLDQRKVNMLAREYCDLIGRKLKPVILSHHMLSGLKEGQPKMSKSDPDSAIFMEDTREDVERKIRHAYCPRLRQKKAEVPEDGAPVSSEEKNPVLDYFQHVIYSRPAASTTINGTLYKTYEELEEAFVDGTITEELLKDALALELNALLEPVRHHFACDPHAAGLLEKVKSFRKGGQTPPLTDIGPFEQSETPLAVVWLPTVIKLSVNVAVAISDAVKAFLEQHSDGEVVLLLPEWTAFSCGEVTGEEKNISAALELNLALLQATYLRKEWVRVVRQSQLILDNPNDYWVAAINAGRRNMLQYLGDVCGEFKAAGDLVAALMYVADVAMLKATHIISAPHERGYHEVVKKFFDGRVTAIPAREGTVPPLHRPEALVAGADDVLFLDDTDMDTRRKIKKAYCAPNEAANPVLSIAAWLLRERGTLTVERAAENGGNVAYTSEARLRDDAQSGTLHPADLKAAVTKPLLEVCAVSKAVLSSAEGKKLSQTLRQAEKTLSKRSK

[8] = target: T4, Tyrosyl-tRNA synthetase, putative (Trypanosoma cruzi (strain CL Brener)); experiment: Trypanosoma cruzi tyrosyl tRNA synthetase (TcYRS) SOP; assay type: functional; conditions: 30 µM
[9] = target: Chromo domain-containing protein 1 (Saccharomyces cerevisiae (strain ATCC 204508 / S288c) (Baker's yeast)) (UniProt P32657); experiment: ScCHD-1 Enzyme Inhibition Assay; assay type: functional; conditions: 30 µM; also: in the data most compounds retested in dose-response had high values
Sequence of Chromo domain-containing protein 1 (Saccharomyces cerevisiae (strain ATCC 204508 / S288c) (Baker's yeast)) (P32657 whole entry, the tested form may be a part): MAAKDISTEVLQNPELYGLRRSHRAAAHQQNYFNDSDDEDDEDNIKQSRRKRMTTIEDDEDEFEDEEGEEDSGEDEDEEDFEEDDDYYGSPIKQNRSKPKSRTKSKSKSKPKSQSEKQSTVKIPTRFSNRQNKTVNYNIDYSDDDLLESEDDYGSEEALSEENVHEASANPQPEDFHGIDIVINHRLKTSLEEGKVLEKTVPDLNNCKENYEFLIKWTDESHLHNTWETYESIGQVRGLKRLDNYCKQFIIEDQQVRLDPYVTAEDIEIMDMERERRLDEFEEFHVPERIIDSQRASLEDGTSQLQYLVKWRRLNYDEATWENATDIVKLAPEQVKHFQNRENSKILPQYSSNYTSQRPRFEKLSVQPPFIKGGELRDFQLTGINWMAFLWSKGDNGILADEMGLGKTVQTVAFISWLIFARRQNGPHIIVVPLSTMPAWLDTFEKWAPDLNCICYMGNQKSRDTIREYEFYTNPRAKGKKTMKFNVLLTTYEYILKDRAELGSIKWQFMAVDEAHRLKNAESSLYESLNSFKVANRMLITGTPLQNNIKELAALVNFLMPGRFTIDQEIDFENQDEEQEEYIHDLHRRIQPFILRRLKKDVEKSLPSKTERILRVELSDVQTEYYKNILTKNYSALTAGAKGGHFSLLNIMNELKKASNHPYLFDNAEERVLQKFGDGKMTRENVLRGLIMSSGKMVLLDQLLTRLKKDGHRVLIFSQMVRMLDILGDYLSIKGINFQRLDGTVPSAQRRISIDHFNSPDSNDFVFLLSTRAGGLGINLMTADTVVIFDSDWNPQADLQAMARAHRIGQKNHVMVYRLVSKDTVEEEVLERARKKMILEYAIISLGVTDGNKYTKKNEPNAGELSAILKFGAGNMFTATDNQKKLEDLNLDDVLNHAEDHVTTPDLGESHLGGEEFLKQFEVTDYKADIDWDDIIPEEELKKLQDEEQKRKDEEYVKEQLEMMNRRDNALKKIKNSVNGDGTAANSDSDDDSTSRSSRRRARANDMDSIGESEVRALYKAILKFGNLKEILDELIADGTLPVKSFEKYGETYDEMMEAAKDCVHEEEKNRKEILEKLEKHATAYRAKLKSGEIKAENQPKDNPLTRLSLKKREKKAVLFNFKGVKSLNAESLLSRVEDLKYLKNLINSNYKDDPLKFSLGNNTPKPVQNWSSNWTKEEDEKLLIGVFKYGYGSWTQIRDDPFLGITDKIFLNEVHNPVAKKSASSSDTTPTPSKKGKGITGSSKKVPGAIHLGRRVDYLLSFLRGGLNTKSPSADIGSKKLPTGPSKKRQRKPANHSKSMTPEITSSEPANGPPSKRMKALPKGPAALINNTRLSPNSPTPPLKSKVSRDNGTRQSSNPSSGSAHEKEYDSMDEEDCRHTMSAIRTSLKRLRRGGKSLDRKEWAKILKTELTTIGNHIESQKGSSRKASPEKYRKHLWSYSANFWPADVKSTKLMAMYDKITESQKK

Sequence of Protein translocase subunit SecA (Escherichia coli (strain K12)) (P10408 whole entry): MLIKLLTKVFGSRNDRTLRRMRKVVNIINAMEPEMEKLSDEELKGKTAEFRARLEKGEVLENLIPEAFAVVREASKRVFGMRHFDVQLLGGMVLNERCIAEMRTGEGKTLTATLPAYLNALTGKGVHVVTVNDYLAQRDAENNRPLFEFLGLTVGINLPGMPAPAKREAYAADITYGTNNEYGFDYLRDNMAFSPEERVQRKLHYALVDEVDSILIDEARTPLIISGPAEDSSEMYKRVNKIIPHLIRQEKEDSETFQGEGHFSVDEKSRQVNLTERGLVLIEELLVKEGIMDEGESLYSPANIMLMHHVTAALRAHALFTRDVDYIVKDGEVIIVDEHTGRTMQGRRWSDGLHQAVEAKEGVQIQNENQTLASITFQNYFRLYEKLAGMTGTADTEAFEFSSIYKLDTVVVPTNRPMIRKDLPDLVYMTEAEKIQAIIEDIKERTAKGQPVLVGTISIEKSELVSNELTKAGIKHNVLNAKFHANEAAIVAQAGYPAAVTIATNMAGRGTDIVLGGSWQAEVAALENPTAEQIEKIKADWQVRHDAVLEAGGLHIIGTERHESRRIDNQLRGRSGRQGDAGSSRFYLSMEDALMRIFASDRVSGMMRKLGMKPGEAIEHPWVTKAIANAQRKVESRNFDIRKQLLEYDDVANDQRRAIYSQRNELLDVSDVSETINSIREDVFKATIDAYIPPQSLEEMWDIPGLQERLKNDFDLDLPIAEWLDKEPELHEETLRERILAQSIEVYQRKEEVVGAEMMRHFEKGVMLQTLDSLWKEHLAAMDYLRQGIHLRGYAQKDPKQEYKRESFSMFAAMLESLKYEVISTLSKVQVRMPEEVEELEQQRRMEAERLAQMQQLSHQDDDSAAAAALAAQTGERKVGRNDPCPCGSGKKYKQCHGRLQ

SMILES	Percent Effect [1]	Percent Effect [2]	Percent Effect [3]	Percent Effect [4]	Percent Effect (Trypanosoma cruzi)	Percent Effect [5]	Percent Effect [6]	Percent Effect (Homo sapiens)	Percent Effect [7]	Percent Effect [8]	Percent Effect [9]
COc1cccc(COCC(=O)N2CCN(CC(C)(C)O)CC2)c1	1.47%	-5.26%	7.35%	8.14%	-3.76%	6.51%	-0.167%	21%	1.47%	-2.44%	-5.7%
CC(C)C(C)NC(=O)Nc1ccccc1CN1CCOCC1 (configuration not stated)	-7.45%	2.7%	0.895%	4.22%	1.47%	2.23%	2.66%	-10.3%	6.45%	11.1%	-3.52%
Cc1cc(CN(C)C(=O)NC2CCN(Cc3ccccc3)C2)no1 (configuration not stated)	-1.84%	18.4%	-5.49%	-5.79%	4.51%	-2.3%	15.4%	-0.406%	8.33%	21.9%	-12%
CN(c1ccc(C(=O)NCCCN2CCOCC2)c(Cl)c1)S(C)(=O)=O	-5.85%	5.2%	-0.453%	13.2%	4.23%	-13.8%	7.16%	-1.2%	5.38%	11.1%	-6.36%
CN(C)C(=O)N1CCc2c(CNc3ncccn3)cncc2C1	-2.85%	0%	-1%	7.13%	1.35%	-23.8%	1.88%	-4.02%	6.25%	7.5%	-2.6%
CCn1cc(CN2CCc3nc(N4CCOCC4)nc(O)c3CC2)cn1	-7.19%	12.2%	-3.19%	18.1%	0.988%	-6.26%	7.64%	4.24%	3.23%	9.09%	-27.2%
Cn1cc(-c2csc(CN3CCOCC3)n2)cn1	2.9%	4.17%	-3.9%	1.67%	0.0972%	8.39%	1.58%	-3.07%	-1.05%	2.56%	-1.39%
O=C(NCCNc1ccccn1)N1CCSCC1	-7.13%	5.41%	23.3%	-0.67%	-4.43%	0.802%	6.67%	5.29%	1.48%	1.24%	-1.12%
CC(=O)NC1CCCN(C(=O)NCc2ccc(-c3ccn[nH]3)cc2)C1 (configuration not stated)	-4.57%	21.1%	2.99%	-2.61%	3.83%	0%	12.4%	-12.3%	8.37%	23.5%	-8.05%
Cc1n[nH]c(C)c1C1CCCN1C(=O)NCCSC(C)(C)C (configuration not stated)	-2.09%	0%	3.06%	-3.83%	-1.37%	-0.909%	0.887%	4.14%	3.23%	-2.5%	-1.95%
COCCOc1ncccc1C(=O)Nc1ccc(-n2cncn2)c(F)c1	-2.86%	10.5%	0.415%	9.57%	0%	0%	17.5%	-26.4%	7.35%	12.2%	-9.99%
Cc1ccc(-c2nc(CN3CCN(S(=O)(=O)N(C)C)CC3)cs2)o1	1.85%	3.8%	3.49%	-3.53%	-3.79%	1.94%	20.9%	43.8%	8.33%	12.7%	-19.4%
Cc1ccc(CN2CCC3(CC2)OC(C(=O)N(C)C)c2ccccc23)o1 (configuration not stated)	-0.000759%	4%	-1.87%	-0.475%	-10.2%	-8.63%	14.6%	2.54%	4.23%	0%	-8.66%
O=C(N[C@@H]1CN(Cc2cccs2)[C@@H]2CCCO[C@@H]21)C1CC1	2.58%	8%	2.54%	23.2%	-7.34%	-53.6%	13.3%	1.32%	2.08%	20%	-6.29%
N#Cc1cc(NC(=O)c2ccsc2)ccc1N1CCC(O)CC1	-2.1%	13.5%	-3.83%	18.9%	5.99%	12.9%	19.3%	27.8%	4.76%	14.6%	-1.54%
CN(CC1CN(Cc2cn3ccsc3n2)CCO1)c1cccnn1 (configuration not stated)	-3.37%	26%	-3.91%	-12.4%	-7.54%	1.47%	23.5%	15%	4.76%	21.2%	-26.4%
CC(C)c1cc(NC(=O)CN2CCc3cncnc3C2)on1	-5.41%	10.4%	-22.4%	3.99%	1.31%	-5.34%	4.39%	-5.17%	16.5%	21.9%	-6.84%
c1cncc(-c2ccc3c(c2)C2(CC3)CCN(c3nncs3)CC2)c1	-0.421%	0%	3.46%	8.96%	5.56%	1.6%	14.5%	47.4%	14.6%	8.64%	2.02%
Cc1cccc(-c2noc(CN3CC(n4cc(C)cn4)C3)n2)c1	-0.775%	-13%	-3.33%	7.4%	5.24%	-2.85%	27.4%	26.4%	1.94%	14.6%	-5.58%
c1cnc2c(c1)cc([C@H]1CCCO1)n2CCN1CCOCC1	-4.11%	9.46%	14.2%	5.59%	-0.593%	-5.8%	3.9%	3.93%	1.07%	11.7%	-13.8%
Cc1cccc(C2(NC(=O)CCN3C(=O)CCC3=O)CCCC2)c1	-5.83%	12.7%	-1.51%	8.26%	0.85%	-2.28%	4.83%	0.0333%	5.42%	11.4%	-4.64%
COc1ccc(CCN2CCCC(Cn3nc(C)nc3C)C2)cc1 (configuration not stated)	-1.76%	-11.4%	-0.842%	1.01%	2.77%	-2.8%	8.58%	-4.76%	8.33%	10.1%	-19.5%

Reference: ChEMBL document CHEMBL3988442, “University of Dundee, Small-Polar-MMV Screening Library” (2021)
